This is a sample that favours compounds with a hit; in the whole collection about 11% have one here.
IMPase Li cell = qHTS Assay for Identifying the Cell-Membrane Permeable IMPase Inhibitors: Potentiation with Lithium. AID 1457, 2008. Potency, µM (series often up to 59.4 µM), most hits filed as inhibitors. hit rate 0.35% among 210,000. CHO-M1 cells, IP1 TR-FRET (IP-One), carbachol + lithium; active = well fitted inhibition curve with a large enough effect; inconclusive = small, poorly fitted or top-dose-only effect; inactive = no such curve, though single readings can be large or run the other way;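 note: IP1 builds up when IMPase is blocked and the TR-FRET signal falls; nearly all actives have a fitted effect of over 50% in size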
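CHO cells stably expressing M1 receptor (2000/well, cultured 16–30 h) treated 30 min at 37C with compound plus low lithium. Cytosolic IP1 by TR-FRET (665/620 ratio and 620 channel) after 10 min lysis; AC50 by Hill fit.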
ALDH1A1 inh = qHTS Assay for Inhibitors of Aldehyde Dehydrogenase 1 (ALDH1A1); Potency, µM (top dose mostly 75.3 µM), hits mostly inhibitors; Purified ALDH1A1, NADH fluorescence, propionaldehyde substrate; Aldehyde dehydrogenase 1A1 (Homo sapiens), P00352; hit rate 7.3% among 220,000; AID 1030, 2008
Target sequence (P00352 whole entry, looked up): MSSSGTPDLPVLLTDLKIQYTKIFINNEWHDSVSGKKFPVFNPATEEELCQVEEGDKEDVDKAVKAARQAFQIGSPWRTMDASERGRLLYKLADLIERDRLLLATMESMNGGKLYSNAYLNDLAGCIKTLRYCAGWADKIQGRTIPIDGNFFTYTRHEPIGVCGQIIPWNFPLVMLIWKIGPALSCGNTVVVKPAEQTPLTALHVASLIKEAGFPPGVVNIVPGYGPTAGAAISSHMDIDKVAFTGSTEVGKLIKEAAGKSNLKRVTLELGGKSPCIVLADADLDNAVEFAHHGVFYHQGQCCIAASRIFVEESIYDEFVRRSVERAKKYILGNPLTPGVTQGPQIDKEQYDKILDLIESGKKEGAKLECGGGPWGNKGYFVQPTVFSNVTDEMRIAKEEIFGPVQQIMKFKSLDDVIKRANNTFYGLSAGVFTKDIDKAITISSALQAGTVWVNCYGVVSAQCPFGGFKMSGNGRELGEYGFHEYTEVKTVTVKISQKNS
HPGD inh = qHTS Assay for Inhibitors of HPGD (15-Hydroxyprostaglandin Dehydrogenase); hit rate 4.3% among 150,000; Potency, µM, most hits filed as inhibitors; 15-hydroxyprostaglandin dehydrogenase [NAD(+)] (Homo sapiens), P15428; purified HPGD, NADH fluorescence kinetic, PGE2 substrate; AID 894, 2007
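20 nM HPGD preincubated 15 min at room temperature with compound in 50 mM Tris-HCl pH 8, 0.01% Tween 20. Started with 1 mM NAD+ and 30 uM prostaglandin E2; NADH fluorescence (360/450 nm) read 5 times over 30-s intervals, last minus first.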
IMPase cell inh = qHTS Assay for Identifying the Cell-Membrane Permeable IMPase Inhibitors | 120,000 tested, under 10 active | CHO-M1 cells, IP1 accumulation, HTRF TR-FRET ratio | inhibition (IP1 accumulation), % at 46.1 µM | AID 901, 2007 | Inositol monophosphatase 1 (Rattus norvegicus), P97697; active = well fitted curve in the direction sought with a large enough effect in the signal ratio, not every such curve was filed as active; inconclusive = small, poorly fitted or top-dose-only effect, or a change in a side signal; inactive = no such curve, though single readings can be large or run the other way; the % refers to the signal ratio;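 note: cells stimulated with carbachol in lithium chloride buffer; higher means more IMPase inhibition seen as more IP1 and lower FRET ratio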
Target sequence (P97697 whole entry, looked up): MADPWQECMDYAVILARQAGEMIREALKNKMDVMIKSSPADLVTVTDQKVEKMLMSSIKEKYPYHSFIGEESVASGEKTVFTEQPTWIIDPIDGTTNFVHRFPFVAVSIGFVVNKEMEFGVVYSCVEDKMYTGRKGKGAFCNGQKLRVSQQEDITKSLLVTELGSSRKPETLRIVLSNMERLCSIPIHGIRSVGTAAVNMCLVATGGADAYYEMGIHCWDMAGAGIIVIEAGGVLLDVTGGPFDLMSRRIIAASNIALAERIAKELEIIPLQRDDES
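Measured: the HTRF emission ratio (665/620 nm) plus the 620 nm donor channel, each fitted to the Hill equation to give AC50. Cells were CHO-M1 given compounds up to 46 uM and a 30 min carbachol stimulation at 37C.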
PNC assembly inh = High Content Assay for Compounds that inhibit the Assembly of the Perinucleolar Compartment. activity change (PNC), negative = inhibition, % at 10 µM. PC3M PTB-GFP, PNC prevalence imaging, 16 h; active compounds read low. hit rate 3.1% among 140,000;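 active = readout at or below -70, meaning at least 70% loss of cells showing the perinucleolar compartment, a nuclear body marking cancer cells; inconclusive = readout between -30 and a set limit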
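PC3M cells stably expressing PTB-GFP, 750–1000 cells/well, treated 16 h at 37 °C with compound (23 nl of library stock), in duplicate. After paraformaldehyde fixation and Hoechst stain, imaged at 20x; PNC prevalence scored by image analysis.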
Hits are given with their value; i = inactive; ? = inconclusive; nt = no result given; [ ] = dose if it differs, or a comment. Unless noted, calls come from the whole dose curve; as a rule, active = well fitted inhibition curve with a large enough effect (not every such curve was filed as active); inconclusive = small, poorly fitted or top-dose-only effect, or another doubt; inactive = no such curve, though single readings can be large or run the other way.

SMILES | IMPase Li cell | ALDH1A1 inh | HPGD inh | IMPase cell inh | PNC assembly inh
C/C(=N\O)c1cc(Cl)ccc1O | nt | i | nt | nt | nt
CC1CCCCC1NC(=O)CSc1nncs1 (stereo not given) | i | i | 22µM | i | ?
O=C(Nc1ccc2c(c1)OCCO2)c1ccc(S(=O)(=O)N2CCCCC2)cc1 | i | 25µM | i | i | ?
Cc1nc(SCC(=O)Nc2ccccc2C(F)(F)F)c(C#N)c(C)c1CC(=O)c1ccc(Br)cc1 | 10µM | i | i | i | ?
CCCCOc1ccc(Cl)cc1CSc1nnc(C)n1N | i | i | i | i | -97
CC1(C)Cc2nc3sc4c(OCc5ccccc5)ncnc4c3cc2CO1 | i | ? | i | i | i
Cc1nc2cnc(N3CCNCC3)nc2n(C2CC2)c1=O | i | ? | ? | nt | nt
O=C(CC(=O)c1ccncc1)c1ccccc1 | i | 3.5µM | 3.5µM | nt | nt
O=C(NCc1ccc(Cl)cc1)c1ccc(Cl)cc1[N+](=O)[O-] | i | i | 16µM | i | i
COc1ccccc1NC(=O)COC(=O)C1CCN(/C=C/C(=O)C(F)(F)F)CC1 | i | i | i | nt | ?
O=Nc1c(O)[nH]c2ccccc12.[Cu].[O-]/N=C1/C(=[OH+])Nc2ccccc21 | i | i[13.5 µM] | i | nt | nt
C#CCNC(=O)C1=C[C@H](c2ccc3c(c2)OCO3)C[C@H](OCc2ccc(CO)cc2)O1 | i | 28µM | nt | nt | nt
COc1ccccc1NC(=O)Cn1c(=O)n(-c2ccc(C)cc2)c(=O)c2ccc(C(=O)NCc3ccco3)cc21 | nt | nt | nt | i | nt
Cc1cc(C)cc(N(CC(=O)NCCSCc2ccccc2)S(C)(=O)=O)c1 | i | i | nt | nt | nt
O=C(O)/C=C\c1cnc[nH]1 | nt | nt | nt | i | nt
Cc1ccc(NC(=O)N/C=C/c2ccco2)cc1 | i | 7.9µM | i | i | i
O=C(CCCc1ccccc1)N1CCN(c2ccc([N+](=O)[O-])cc2)CC1 | i | 22µM | i | i | i
Cc1onc(-c2c(F)cccc2Cl)c1C(=O)ONC(=O)c1ccccc1 | nt | i | nt | nt | nt
COc1ccc(-c2cc(C(=O)N3CCCCC3)no2)cc1OC | i | i | 14.1µM | i | ?
COc1cccc(OCC(=O)Nc2ccccc2-c2ccccc2)c1 | i | 20µM | nt | nt | nt
Cc1ccc(C(=O)Nc2ccc(Cc3ccncc3)cc2)cc1[N+](=O)[O-] | i | i | i | i | i
O=C(CCCc1nc2ccccc2s1)Nc1nccs1 | i | i | i | i | i
C/C(N)=C(/C#N)C(=O)CSc1nnc(Nc2cccc(C)c2C)s1 | i | ? | 28µM | ? | i
N#C/C(=C\c1ccc(OCC(N)=O)cc1)c1ccccc1 | i | ? | ? | nt | i
O=C(CSc1ccc(Br)cc1)Nc1ccccc1Oc1ccccc1 | i | i | i | i | i
SMILES | IMPase Li cell | ALDH1A1 inh | HPGD inh | IMPase cell inh | PNC assembly inh
O=C(Nc1nc2c(s1)CN(Cc1ccccc1)CC2)C1CCCC1 | i | ? | nt | nt | nt
COc1cc(CNc2ccc(N3CCN(C(C)=O)CC3)cc2)ccc1OCc1ccccc1 | i | 18µM | nt | nt | nt
Cc1cc(C)nc(-n2cc(C(=O)c3cc(F)ccc3O)cn2)n1 | i | 10µM | i | nt | i
Cn1c(C(=O)N2CCCC(C(=O)NCCCc3ccccc3)C2)cc2sccc21 (stereo not given) | i | 14µM | i | i | i
O=S(=O)(c1ccc(Br)cc1)N1CCCC1c1nc2ccccc2s1 (stereo not given) | i | i | i | i | -100.0
CCOC(=O)c1cc(C#N)c(NCc2ccccc2)nc1C | i | ? | i | i | i
O=S(=O)(c1cccs1)N1CCCc2cccc(O)c21 | i | ? | 13µM | i | ?
CNC(=S)Nc1ccc(C)cc1 | i | i | i | nt | i
S=c1[nH]ncc2ccccc12 | nt | i | nt | i | i
COc1ccc(S(=O)(=O)N2CCOCC2)cc1NC(=O)Cn1nnc2ccccc2c1=O | i | ? | nt | nt | nt
O=C(C1CC(=O)N(C2CCCC2)C1)N1CCC(Cc2ccccc2)CC1 (stereo not given) | i | ? | i | i | -106.2
CNCc1ccccc1Sc1cccc(O)c1 | i | i | i | nt | ?
CCOC(=O)c1c(-c2ccc(F)cc2)csc1NC(=O)c1c(-c2ccccc2)noc1C | i | ? | ? | i | ?
CCOC(=O)NC(=O)/C(C#N)=N/Nc1ccc(F)cc1 | i | i | i | i | i
Nc1cccc(-c2nc3ccccc3[nH]2)c1 | i | ? | ? | i | i
O=C(c1cc2c(s1)CCCC2)N1CCN(S(=O)(=O)c2ccccc2C(F)(F)F)CC1 | i | ? | i | nt | i
COc1ccc(Nc2nc(N)nc(CSc3n[nH]c(-c4ccccc4)n3)n2)cc1 | i | i | 22µM | i | i
CC(Sc1nnc(Nc2ccccc2)s1)C(=O)NC1CCCc2ccccc21 (stereo not given) | i | 31.6µM | i | i | ?
CCC1(CC)NC(=O)N(CC(=O)OCn2nnc3ccccc3c2=O)C1=O | i | 13µM | i | i | i
CCn1cc[n+](C)c1P(c1ccccc1)c1ccccc1 | i | i | 25µM | i | i
Cc1cccc(N(C)S(=O)(=O)c2ccc3[nH]c(=O)c(=O)[nH]c3c2)c1 | i | ? | 14.1µM | i | i
Br/C(=N\Nc1nn[nH]n1)c1ccncc1 | i | i[13.5 µM] | i | nt | nt
C=CCOC(=O)C1=C[C@@H](c2csc3ccccc23)C[C@@H](OCc2ccc(CO)cc2)O1 | i | 25µM | nt | nt | nt
Cc1ccc(C(=O)CCC(=O)N2CCN(C(=O)c3ccco3)CC2)cc1 | i | 22µM | nt | nt | nt
CCCCn1c(SCC(=O)NC2CCS(=O)(=O)C2)nc2cc(S(N)(=O)=O)ccc21 (stereo not given) | i | i | nt | nt | nt
SMILES | IMPase Li cell | ALDH1A1 inh | HPGD inh | IMPase cell inh | PNC assembly inh
Cc1cccc(NC(=O)CCSc2ccccn2)c1 | i | ? | 14µM | nt | i
CCn1c(CNC(=O)COc2ccc(C(C)C)cc2)nnc1SCC(=O)Nc1cc(F)ccc1C | i | i | i | i | i
C=C1CSc2nc3ccccc3c(=O)n21 | i | ? | ? | ? | ?
O=C(NCc1ccccc1)c1cccc(COc2ccc(Cl)cc2)c1 | i | ? | i | i | i
O=C(/C=C/c1ccc(S(=O)(=O)N2CCOCC2)cc1)NC(=S)Nc1ccc(Cl)cc1Cl | i | 1.1µM | nt | nt | nt
CN1CCN(c2ncnc3c2cnn3-c2ccc(Cl)cc2)CC1 | i | i | i | i | i
COc1ccc(C(=O)c2ccc(OC)cc2O)c(O)c1 | nt | i | nt | i | i

Compound activity deposited in PubChem BioAssay by National Center for Advancing Translational Sciences (NCATS).
